Results published in PubChem BioAssay.
Measured potencies and affinities stand elsewhere. Calls of active or inactive are those of the source.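 The calls were made as follows, unless noted: active = fitted dose curve reaches 40% lysis signal rise at or below the highest valid concentration tested for that sample; inconclusive = flat fit between 30% and 70%, or poor curve fit; inactive = signal falls, stays flat within 30%, or no crossing.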

How the values were obtained:
[1] = inducers of Cryptococcus neoformans cell lysis, dose response, AK release luminescence, cherry-picks (AID 687000);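 also: luminescent detection of adenylate kinase leaking from lysed yeast; 0% = median neutral control signal and 100% = double that signal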
[2] = HepG2 cell cytotoxicity, dose response, cytotoxicity control, cherry-picks, set 2 (AID 687002;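 active = a dose-response fit showing signal loss, with half-maximal concentration no higher than twice the top tested dose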)
[3] = HeLa cell cytotoxicity, dose response, cytotoxicity control, ATP luminescence, cherry-pick samples (AID 687004;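 active = a fitted half-maximal concentration no higher than twice the top valid tested dose, with signal falling as cells die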;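 also: 0% = neutral control median and -100% = staurosporine 10 µM control median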)

Measured: activity change, negative = cytotoxicity

O=C(NC(=S)Nc1ccc(N2CCOCC2)cc1)c1cccc([N+](=O)[O-])c1
inactive: all assays above

O=C(CN(c1ccccc1)S(=O)(=O)c1ccc(F)cc1)NC1CCCCCC1
inactive: all assays above

Cc1cc(C(=O)Nc2cccc3c2O[C@@H](CN(C)S(=O)(=O)c2ccccc2)[C@@H](C)CN([C@@H](C)CO)C3=O)n(C)n1
inactive: all assays above

CC(=O)N1[C@H](CO)[C@H](c2ccc(-c3ccccc3)cc2)[C@@H]1CNC(=O)C1CC1
inactive: all assays above

Cc1ccc(NC(=O)C(=O)NCCCN2CCCC2=O)c(C)c1
inactive: all assays above

CN1c2ccc(-c3ccc(F)cc3)cc2[C@H]2[C@H](CCN2S(=O)(=O)c2cccc(F)c2)[C@H]1CO
inactive: [1] | [2] | [3] 7.29% [at 6 µM]

O=C(C[C@@H]1CC[C@@H]2[C@H](COC[C@@H](O)CN2C(=O)Nc2ccc(Cl)cc2)O1)NC1Cc2ccccc2C1
inactive: all assays above

CCCNC(=O)[C@H]1[C@H](CO)[C@H]2Cn3c(cccc3=O)[C@@H]1N2C(=O)Nc1cc(F)ccc1F
inactive: all assays above

C[C@H](CO)N1C[C@H](C)[C@H](CN(C)CC2CCCCC2)Oc2c(NS(C)(=O)=O)cccc2C1=O
inactive: all assays above

CNC[C@H]1Oc2cc(Br)ccc2S(=O)(=O)N([C@H](C)CO)C[C@H]1C
inactive: all assays above

CCC(=O)N1[C@H](CN(C)C(C)=O)[C@@H](c2ccc(C3=CCCCC3)cc2)[C@@H]1CO
inactive: all assays above

CCc1ccccc1NC(=O)C1NC(=O)CC1c1ccccc1 (stereo not given)
inactive: all assays above

Cc1ccc(N(CC(=O)NCCSCc2ccco2)S(=O)(=O)c2ccc(F)cc2)cc1
inactive: all assays above

COc1ccc(CN(C)C[C@@H]2Oc3ccc(NC(=O)C4CC4)cc3C(=O)N([C@@H](C)CO)C[C@H]2C)cc1
inactive: all assays above

Fc1ccccc1CNC(=S)NCc1ccc(Cl)cc1
inactive: all assays above

C[C@H](CO)N1C[C@H](C)[C@@H](CN(C)C(=O)Nc2ccc3c(c2)OCO3)Oc2ccc(NS(=O)(=O)c3cccs3)cc2C1=O
inactive: all assays above

O=C(Oc1ccc2c3c(c(=O)oc2c1)CCCC3)c1ccco1
inactive: all assays above

C[C@H]1CN([C@@H](C)CO)C(=O)c2cc(C#CCN(C)C)cnc2O[C@@H]1CN(C)C(=O)Nc1cccc(F)c1
inactive: all assays above

C[C@H]1CN([C@@H](C)CO)C(=O)c2cc(-c3ccccc3)cnc2O[C@@H]1CN(C)C(=O)c1ccccn1
inactive: all assays above

O=C(CN(c1ccccc1)S(=O)(=O)c1ccccc1)Nc1ccc(F)cc1
inactive: all assays above

CNC(=O)CN(c1ccc(OC)cc1)S(=O)(=O)c1ccc(F)cc1
inactive: all assays above

Cc1c(Cl)cccc1NC(=O)C1NC(=O)CC1c1ccccc1 (stereo not given)
inactive: all assays above

COc1ccc(NC(=O)N(C)C[C@H]2OCCCC[C@@H](C)Oc3ccc(NC(=O)c4ccccc4)cc3C(=O)N([C@H](C)CO)C[C@H]2C)cc1
inactive: all assays above

Cc1ccc(S(=O)(=O)N2CC[C@@H]3[C@H]2c2cc(-c4ccccc4F)ccc2N[C@@H]3CO)cc1
inactive: all assays above

COc1cccc(NC(=O)CN2CCN(S(=O)(=O)c3ccc(C(C)C)cc3)CC2)c1
inactive: all assays above

COCC#Cc1cnc2c(c1)C(=O)N([C@@H](C)CO)C[C@H](C)[C@H](CN(C)C(=O)Nc1ccc(OC)cc1)O2
inactive: all assays above

CO[C@@H]1CN(C)C(=O)c2ccc(NS(=O)(=O)c3ccc(Oc4ccccc4)cc3)cc2OC[C@H](C)NC[C@H]1C
inactive: all assays above

CCC(=O)Nc1ccc2c(c1)C(=O)N(C)C[C@H](OC)[C@@H](C)CN[C@H](C)CO2
inactive: all assays above

CCCn1c(=S)[nH]c2cc(Cl)ccc21
inactive: all assays above

Cc1cc(OCC(=O)N(C)Cc2ccccc2)cc(C)c1Cl
inactive: all assays above

O=C(CSc1ncnc2c1cnn2-c1ccc(F)cc1)NCC1CCCO1 (stereo not given)
inactive: all assays above

CCC(C)N(C(=O)CSc1ncnc2c1cnn2-c1ccccc1)C1CCS(=O)(=O)C1 (stereo not given)
inactive: all assays above

C#CCN(C(=O)c1ccc(OC2CCN(C(=O)CCOC)CC2)cc1)C1CCCCC1
inactive: all assays above

O=C(CN(c1ccc(F)cc1)S(=O)(=O)c1ccccc1)NC1CC2CCC1C2 (stereo not given)
inactive: all assays above

COC(=O)C1=C(C)N(Cc2ccc(F)cc2)C(=S)NC1c1cccc(OC)c1 (stereo not given)
inactive: all assays above

C[C@H](CO)N1C[C@H](C)[C@H](CN(C)Cc2ccc(Cl)c(Cl)c2)Oc2c(NC(=O)Nc3ccccc3)cccc2C1=O
inactive: all assays above

CCOC(=O)CNC(=O)CSc1ncnc2c1cnn2-c1ccc(Cl)cc1
inactive: all assays above

CN(C)CCCn1c(=O)n(C2CCCCC2)c(=O)c2c3c(sc21)CCCCC3
inactive: all assays above

c1ccc(-n2ncc3c(NCc4ccc5c(c4)OCO5)ncnc32)cc1
inactive: all assays above

CCCN1C(=O)C(O)(C2CC(=O)CC(C)(C)O2)c2ccccc21 (stereo not given)
inactive: all assays above

CCCC(=O)Nc1ccc2c(c1)OC[C@@H](C)N(Cc1ccccn1)C[C@@H](C)[C@H](OC)CN(C)C2=O
inactive: all assays above

COc1ccc(C2CC(c3cccs3)=NN2C(=O)c2ccco2)cc1OC (stereo not given)
inactive: all assays above

C[C@H](CO)N1C[C@H](C)[C@@H](CN(C)Cc2ccc(Oc3ccccc3)cc2)Oc2ccc(NC(=O)Nc3ccc4c(c3)OCO4)cc2C1=O
inactive: all assays above

O=C(CN(c1ccccc1)S(=O)(=O)c1ccc(F)cc1)N1CCCCCC1
inactive: all assays above

O=C(CN(c1ccc(F)cc1)S(=O)(=O)c1ccccc1)NCCSC1CCCCC1
inactive: all assays above

CCCC(=O)N1CCC1(C)C(=O)Nc1cc(C)ccc1C (stereo not given)
inactive: all assays above

Cc1cc(C)c(NC(=O)CNC(=O)CNC(=O)C2CCCCC2)c(C)c1
inactive: all assays above

CC(NC(=O)COc1ccccc1C(C)(C)C)c1ccccc1 (stereo not given)
inactive: all assays above

Cc1ccc(C2CC(c3cccs3)=NN2C(=O)c2ccc(Br)o2)cc1 (stereo not given)
inactive: all assays above

Cc1cc(OCC(=O)NC(C)c2ccccc2)ccc1[N+](=O)[O-] (stereo not given)
inactive: all assays above

COC(=O)C1=C(C)N(C)C(=S)N(C)C1c1ccc(OC)cc1 (stereo not given)
inactive: all assays above

Cc1cccc(OCC(=O)NCc2ccccc2)c1
inactive: all assays above

CC(C)c1ccc(OCC(=O)NC(C)c2ccccc2)cc1 (stereo not given)
inactive: all assays above

CCOC(=O)CNC(=O)CSc1ncnc2c1cnn2-c1ccccc1
inactive: all assays above

Cc1noc(C)c1NC(=O)N(C)C[C@H]1Oc2ccc(N(C)C)cc2C(=O)N([C@H](C)CO)C[C@@H]1C
inactive: all assays above

Cc1cccc(C)c1NC(=S)NN(Cc1ccccc1)c1ccccc1
inactive: all assays above

COc1cc(NC(=O)CN2CCN(S(=O)(=O)c3ccc(C(C)C)cc3)CC2)cc(OC)c1
inactive: all assays above

O=C(COc1ccccc1)NCc1ccc2c(c1)OCO2
inactive: all assays above

O=C1CCC(C(=O)Nc2ccc([N+](=O)[O-])cc2)N1 (stereo not given)
inactive: all assays above

O=S1(=O)CCC(N=Cc2cc(Br)ccc2O)C1 (stereo not given)
inactive: all assays above
